# For some assays here: Entries with a potency or affinity are not part of this list. Calls of active or inactive are those of the source. The rule behind the calls is not given here.
# What was measured:
# [1] = Ebola virus entry assay, green fluorescence channel
# [2] = Ebola virus entry assay, ratio channel
# [3] = Ebola virus entry assay, green channel fluorescence
# [4] = Ebola virus entry assay, reporter ratio channel; AC50: Channel type: primary unless noted; outcome: Channel type: primary unless noted
# [5] = Ebola virus entry assay, blue channel (ratio component)
# [6] = qHTS profiling of the MIPE4 collection as inhibitors of Plasmodium falciparum (3D7) proliferation (AID 743344);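 note: scaled between DMSO vehicle wells and 0.29 µM artemisinin as full inhibition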; conditions: P. falciparum 3D7 in erythrocytes, SYBR Green DNA fluorescence, 72 h; at 28.5 µM (top of the series) unless noted
# In short: (§1)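 Erythrocytes infected with P. falciparum (0.3% parasitemia, 2.5% hematocrit) incubated with compounds 72 h at 37 C, 5% CO2. Lysis with saponin/Triton buffer containing SYBR Green I, overnight at room temperature in the dark; DNA fluorescence (485/535 nm) normalised to 0.29 uM artemisinin and DMSO.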
# [7] = qHTS profiling of the MIPE4 collection as inhibitors of Plasmodium falciparum (DD2) proliferation (AID 743345); conditions: P. falciparum Dd2 in erythrocytes, SYBR Green DNA, 72 h; at 28.5 µM (top of the series) unless noted
# In short: as §1
# [8] = qHTS profiling of the MIPE4 collection as inhibitors of Plasmodium falciparum (HB3) proliferation (AID 743347);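 note: plate controls were DMSO vehicle wells for no effect and artemisinin wells for full effect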; conditions: P. falciparum HB3 in erythrocytes, SYBR Green DNA, 72 h; at 28.5 µM (top of the series) unless noted
# In short: as §1
# Throughout, for efficacy: 0% is about no effect.
Structure (SMILES),efficacy [1],outcome [2],outcome [3],outcome [4],outcome [5],"parasite growth, % of DMSO control [6] [%]","parasite growth remaining, % of DMSO control (lower = more inhibition) [7] [%]","growth, % of control [8] [%]"
Oc1c(Br)cc(Br)c2cccnc12,-19.4% (inactive),inactive,inactive,inactive,inactive,–,–,–
NC(=O)n1c(O)c(C(=O)c2cccs2)c2cc(Cl)ccc21,15% (inactive),inactive,inactive,inactive,inactive,–,–,–
c1ccc2sc(SSc3nc4ccccc4s3)nc2c1,-14.3% (inactive),inactive,inactive,inactive,inactive,–,–,–
CC(C)(C)c1cc(C=O)cc(C(C)(C)C)c1O,23.6% (inactive),inactive,inactive,inactive,inactive,–,–,–
O=C1c2ccccc2C(=O)c2c1ccc(O)c2O,-18.6% (inactive),inactive,inactive,inactive,inactive,–,–,–
NCCNCCNCCNCCN,-17.9% (inactive),inactive,inactive,inactive,inactive,–,–,–
O=C(CCOCCOCCOCCOCCC(=O)Nc1c(I)cc(I)c(C(=O)O)c1I)Nc1c(I)cc(I)c(C(=O)O)c1I,-16.9% (inactive),inactive,inactive,inactive,inactive,–,–,–
CCCCCCCCCCC[C@@H](C[C@@H]1OC(=O)[C@H]1CCCCCC)OC(=O)[C@H](CC(C)C)NC=O,-27.6% (inactive),inactive,inactive,inactive,inactive,–,–,–
CC(=O)N(CC(O)CO)c1c(I)c(C(=O)NCCO)c(I)c(C(=O)NCC(O)CO)c1I (stereo unspecified),-10.6% (inactive),inactive,inactive,inactive,inactive,–,–,–
CC(C)CCOC(=O)c1ccc(N(C)C)cc1,-19.6% (inactive),inactive,inactive,inactive,inactive,–,–,–
CC(C)(C)NCC(O)c1cc(Cl)c(N)c(C(F)(F)F)c1 (stereo unspecified),12.5% (inactive),inactive,inactive,inactive,inactive,–,–,–
O=C(NC(Cc1cc(=O)[nH]c2ccccc12)C(=O)O)c1ccc(Cl)cc1 (stereo unspecified),-33.1% (inactive),inactive,inactive,inactive,inactive,–,–,–
NC(=O)N[C@@H](CCC(=O)O)C(=O)O,-11.5% (inactive),inactive,inactive,inactive,inactive,–,–,–
C[N+](C)(CCOc1ccccc1)Cc1cccs1,-18.5% (inactive),inactive,inactive,inactive,inactive,–,–,–
CC(C)(C)NC[C@H](O)COc1nsnc1N1CCOCC1,15.5% (inactive),inactive,inactive,inactive,inactive,–,–,–
CCN(CC)C(=O)c1ccc(O)c(OC)c1,13.1% (inactive),inactive,inactive,inactive,inactive,–,–,–
Cc1nc2ccccn2c(=O)c1CCN1CCC(C(=O)c2ccc(F)cc2)CC1,25.5% (inactive),inactive,inactive,inactive,inactive,–,–,–
Cc1ncc(CO)c(CN)c1O,-11.8% (inactive),inactive,inactive,inactive,inactive,–,–,–
Cc1c(I)c(=O)n(-c2ccccc2)n1C,-23.5% (inactive),inactive,inactive,inactive,inactive,–,–,–
CCn1nc(C(=O)O)c(=O)c2cc3c(cc21)OCO3,37.2% (inactive),inactive,inactive,inactive,inactive,–,–,–
NC(=O)c1cccnc1,-19.3% (inactive),inactive,inactive,inactive,inactive,–,–,–

Structure (SMILES),efficacy [1],outcome [2],outcome [3],outcome [4],outcome [5],"parasite growth, % of DMSO control [6] [%]","parasite growth remaining, % of DMSO control (lower = more inhibition) [7] [%]","growth, % of control [8] [%]"
O=C(O)c1cc(-c2ccccc2)nc2ccccc12,-14.9% (inactive),inactive,inactive,inactive,inactive,–,–,–
CC(CC(C#N)(c1ccccc1)C(C)C)N(C)C (stereo unspecified),-15% (inactive),inactive,inactive,inactive,inactive,–,–,–
O=c1[nH]c(=O)n([C@H]2C[C@H](O)[C@@H](CO)O2)cc1Br,-9.16% (inactive),inactive,inactive,inactive,inactive,–,–,–
Nc1ccc(S(=O)(=O)NC(=O)c2ccccc2)cc1,-38.1% (inactive),inactive,inactive,inactive,inactive,–,–,–
Cc1ccnc(NS(=O)(=O)c2ccc(N)cc2)n1,-24.3% (inactive),inactive,inactive,inactive,inactive,–,–,–
CC(=O)NCCCCCC(=O)O,-20.5% (inactive),inactive,inactive,inactive,inactive,–,–,–
Nc1ccc([N+](=O)[O-])c(C(F)(F)F)c1,-37.2% (inactive),inactive,inactive,inactive,inactive,–,–,–
CS(=O)(=O)c1ccc([C@@H](O)[C@@H](CF)NC(=O)C(Cl)Cl)cc1,-18.1% (inactive),inactive,inactive,inactive,inactive,–,–,–
CC(C)CCCC(C)NCCC(C)C (stereo unspecified),-17.9% (inactive),inactive,inactive,inactive,inactive,–,–,–
CCC(C(=O)NC(=O)NC(C)=O)c1ccccc1 (stereo unspecified),-14.5% (inactive),inactive,inactive,inactive,inactive,–,–,–
O=C1CC[C@H](C(=O)N2CCCCC2)N1,-19.2% (inactive),inactive,inactive,inactive,inactive,–,–,–
Cc1nc(-c2ccc(Cl)cc2)oc1COC(C)(C)C(=O)O,-18.2% (inactive),inactive,inactive,inactive,inactive,–,–,–
Cc1c(NC(C)C)c(=O)n(-c2ccccc2)n1C,-14.1% (inactive),inactive,inactive,inactive,inactive,–,–,–
CC(NN)c1ccccc1 (stereo unspecified),-30% (inactive),inactive,inactive,inactive,inactive,–,–,–
Cc1ccc(C(C)C)cc2c(C)ccc1-2,14% (inactive),inactive,inactive,inactive,inactive,–,–,–
C/C(=C(\CCO)SS/C(CCO)=C(\C)N(C=O)Cc1cnc(C)nc1N)N(C=O)Cc1cnc(C)nc1N,-13% (inactive),inactive,inactive,inactive,inactive,–,–,–
CCCCC(O)/C=C(C)/C=C/C=C/C(=O)N1CCCC1=O (stereo unspecified),-13.9% (inactive),inactive,inactive,inactive,inactive,–,–,–
NC(=O)c1ncn([C@@H]2O[C@H](CO)[C@@H](O)[C@H]2O)c1O,-21.3% (inactive),inactive,inactive,inactive,inactive,–,–,–
NS(=O)(=O)c1cc2c(cc1Cl)NC(C(Cl)Cl)NS2(=O)=O (stereo unspecified),-21% (inactive),inactive,inactive,inactive,inactive,–,–,–
N#CCC(=O)NN,-12.5% (inactive),inactive,inactive,inactive,inactive,–,–,–
O=C(c1ccccc1)C(O)c1ccccc1 (stereo unspecified),17.3% (inactive),inactive,inactive,inactive,inactive,–,–,–

Structure (SMILES),efficacy [1],outcome [2],outcome [3],outcome [4],outcome [5],"parasite growth, % of DMSO control [6] [%]","parasite growth remaining, % of DMSO control (lower = more inhibition) [7] [%]","growth, % of control [8] [%]"
C/C=C1\[C@H]2C=C(C)C[C@]1(N)c1ccc(=O)[nH]c1C2,25.8% (inactive),inactive,inactive,inactive,inactive,–,–,–
Cc1ncc(CO)c(C=O)c1O,-24.1% (inactive),inactive,inactive,inactive,inactive,–,–,–
CC1(C)O[C@@H]2C[C@H]3[C@@H]4CCC5=CC(=O)C=C[C@]5(C)[C@@H]4[C@@H](O)C[C@]3(C)[C@]2(C(=O)CO)O1,50.6% (inactive),inactive,inactive,inactive,inactive,–,–,–
CC(=O)c1cc2ccccc2s1,-31.8% (inactive),inactive,inactive,inactive,inactive,–,–,–
COc1ccc(Cc2cnc(N)nc2N)cc1OC,-23.5% (inactive),inactive,inactive,inactive,inactive,–,–,–
CN1CCN(c2c(F)cc3c(=O)c(C(=O)O)cn4c3c2SCC4)CC1,-11.6% (inactive),inactive,inactive,inactive,inactive,–,–,–
COc1cc2nc(Cl)nc(N)c2cc1OC,-33.8% (inactive),inactive,inactive,inactive,inactive,–,–,–
CCCCC(=O)OCC(=O)[C@H]1[C@H](C)C[C@H]2[C@@H]3C[C@H](F)C4=CC(=O)C=C[C@]4(C)[C@@]3(F)[C@@H](O)C[C@@]21C,21.9% (inactive),inactive,inactive,inactive,inactive,–,–,–
NS(=O)(=O)c1cc2c(cc1Cl)NC(CC1CCCC1)NS2(=O)=O (stereo unspecified),19% (inactive),inactive,inactive,inactive,inactive,–,–,–
O=[N+]([O-])c1ccc(/C=N\O)o1,8.52% (inactive),inactive,inactive,inactive,inactive,–,–,–
Cc1ccc(C(C)C)c(O)c1,-16.9% (inactive),inactive,inactive,inactive,inactive,–,–,–
CCN1CCCC1CN (stereo unspecified),-12.7% (inactive),inactive,inactive,inactive,inactive,–,–,–
CCC1(c2ccc(N)cc2)CCC(=O)NC1=O (stereo unspecified),–,–,–,–,–,89,103,101
C[C@]12CC[C@H]3[C@@H](CC[C@@]45O[C@H]4C(O)=C(C#N)C[C@]35C)[C@H]1CC[C@H]2O,–,–,–,–,–,70.4,70.8,90.1
CCNC(=O)/C=C/c1cccc(Br)c1,-12% (inactive),–,inactive,inactive,inactive,–,–,–
NC(=O)NS(=O)(=O)c1ccc(Cl)cc1,-22.2% (inactive),–,inactive,inactive,inactive,–,–,–
CCN(CC)CCNC(=O)c1cc(S(C)(=O)=O)ccc1OC,-10.9% (inactive),–,inactive,inactive,inactive,–,–,–
Cc1nc2ccc(CN(C)c3ccc(C(=O)N[C@@H](CCC(=O)O)C(=O)O)s3)cc2c(=O)[nH]1,17.4% (inactive),–,inactive,inactive,inactive,–,–,–
CC(=O)SCC(CC(=O)c1ccc(C)cc1)C(=O)O (stereo unspecified),17.3% (inactive),–,inactive,inactive,inactive,–,–,–

# From PubChem BioAssay (NCATS)
